Results filed as inconclusive are left out. The source made the active and inactive calls. The calls were made as follows: active = hit-call score of the fitted dose curve at least 0.9, where 1 is the maximum; inconclusive = response in the unintended direction; inactive = score below 0.9.
How the values were obtained:
[1] = ACEA_AR_antagonist_AUC_viability: ACEA Biosciences xCELLigence Real-Time Cell Analysis on Androgen Receptor Antagonism for Viability (AID 2283776);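 also: 22Rv1 human prostate cancer cells growing on impedance electrode plates; area under impedance growth curve at 80 h after dosing as viability; hits lower the growth signal relative to DMSO meaning cytotoxicity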
In short: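 Impedance read-out (RT-CES): area under growth curve at 80 h post-dose, loss of signal scored vs DMSO baseline. 22Rv1 cells; 8-pt 1:4 series, top 100 uM final, ≤0.5% DMSO; biological duplicate.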

[2] = ACEA_AR_agonist_AUC_viability: ACEA Biosciences xCELLigence Real-Time Cell Analysis on Androgen Receptor Agonism for Viability (AID 2283775);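 as to AC50: viability read 80 hours after compound addition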
In short: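 Read-out is area under the impedance curve at 80 h post-dose in 22Rv1 cells, with DMSO as baseline and signal loss taken as reduced viability. Compounds ran in duplicate from 100 uM final.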

AR (gene 367) [3] = biological target: AR (gene 367) (UniProt P10275); test: ACEA_AR_antagonist_80hr: ACEA Biosciences xCELLigence Real-Time Cell Analysis on Androgen Receptor Antagonism for Proliferation (AID 2283787);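 also: 22Rv1 human prostate cancer cells with growth followed by electrical impedance; hits lower the impedance growth signal relative to DMSO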
Sequence of AR (gene 367) (P10275 whole entry, looked up): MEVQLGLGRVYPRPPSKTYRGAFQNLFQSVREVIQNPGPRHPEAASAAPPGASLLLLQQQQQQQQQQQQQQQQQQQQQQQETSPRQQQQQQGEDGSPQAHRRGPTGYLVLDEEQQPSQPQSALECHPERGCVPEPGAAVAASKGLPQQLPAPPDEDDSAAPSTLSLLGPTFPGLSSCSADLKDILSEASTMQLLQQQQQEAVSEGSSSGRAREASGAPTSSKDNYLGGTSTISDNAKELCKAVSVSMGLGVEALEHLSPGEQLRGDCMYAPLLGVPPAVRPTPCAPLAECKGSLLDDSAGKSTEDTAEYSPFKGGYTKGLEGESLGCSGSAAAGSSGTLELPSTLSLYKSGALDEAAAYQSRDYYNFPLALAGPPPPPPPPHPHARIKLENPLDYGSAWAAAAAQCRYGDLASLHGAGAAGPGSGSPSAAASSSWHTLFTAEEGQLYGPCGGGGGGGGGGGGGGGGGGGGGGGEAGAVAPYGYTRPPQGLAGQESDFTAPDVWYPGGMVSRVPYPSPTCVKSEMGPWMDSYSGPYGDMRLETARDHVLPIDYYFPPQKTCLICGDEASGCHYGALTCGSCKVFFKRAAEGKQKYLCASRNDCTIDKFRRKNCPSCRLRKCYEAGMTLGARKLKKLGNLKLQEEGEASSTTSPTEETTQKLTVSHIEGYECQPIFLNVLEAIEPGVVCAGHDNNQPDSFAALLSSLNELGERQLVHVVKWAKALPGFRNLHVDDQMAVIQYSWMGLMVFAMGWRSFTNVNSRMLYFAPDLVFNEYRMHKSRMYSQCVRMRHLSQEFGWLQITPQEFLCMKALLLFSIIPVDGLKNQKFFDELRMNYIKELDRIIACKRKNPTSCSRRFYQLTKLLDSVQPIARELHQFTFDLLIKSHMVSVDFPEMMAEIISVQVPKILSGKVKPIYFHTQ
In short: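 Growth-kinetic antagonist readout in 22Rv1 cells, taken 80 h after continuous compound exposure. Activity fitted as signal loss relative to DMSO negative control.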

[4] = ACEA_ER_AUC_viability: ACEA Biosciences xCELLigence Real-Time Cell Analysis on Estrogen Receptor Agonism for Viability (AID 2283782);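 also: continuous compound exposure with impedance area under curve over 80 h; hit means loss of impedance signal meaning reduced cell growth or viability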
In short: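 T-47D; phenol red-free RPMI1640 + 10% CS-FBS; 8 conc., 1:4 serial, max 100 uM final, ≤0.5% DMSO; n = 2; continuous exposure; impedance monitored to 80 h post-dose; AUC vs DMSO.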

[5] = ATG_M_06_XSP2: Attagene TRANS-FACTORIAL Multi-Species (XSP2) HepG2 Assay for M06 Transcription Factor (Internal Marker) (AID 2283811);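 also: internal background marker reporter mRNA measured by RT-PCR and capillary electrophoresis; hits are increases in signal above the DMSO baseline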
In short: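 HepG2, multiplexed reporter transfection; 24 h dosing; AR stimulated with 3 nM 6-alpha-fluorotestosterone + 1.5 nM norgestrel; RNA → RT-PCR → 6-FAM primer extension → HpaI → CE. Positive direction vs DMSO.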

AR (gene 367) [6] = biological target: AR (gene 367) (UniProt P10275); test: ACEA_AR_agonist_80hr: ACEA Biosciences xCELLigence Real-Time Cell Analysis on Androgen Receptor Agonism for Proliferation (AID 2283783);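 also: hits increase impedance growth signal above DMSO baseline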
In short: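 Androgen-driven proliferation in 22Rv1 cells is tracked as electrical impedance, taken 80 h after continuous exposure to compound (eight concentrations, 1:4 steps, maximum 100 uM final). Activity is fitted in the positive direction with DMSO as baseline.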

[7] = STM_H9_NormalizedViability: Cytotoxicity Assessment at 120 hours in the Stemina devTOX quickPredict H9 human embryonic stem cell (hESC)-based Assay (AID 2283784)
In short: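 Undifferentiated H9 hESCs kept pluripotent were exposed to compound, with media and chemical replaced every 24h. CellTiter-Fluor protease-substrate fluorescence was background-corrected and normalized per plate to the 0.1% DMSO vehicle; signal loss indicates reduced viability.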

Structure (SMILES): CC(C)=CCCC(C)=CC#N
- outcome [1]: inactive

Structure (SMILES): CC(=O)OC1CCCCC1C(C)(C)C (configuration not stated)
- outcome [2]: inactive
- outcome [1]: inactive
- outcome (AR (gene 367) [3]): inactive

Structure (SMILES): CC1(C)[C@@H]2CC[C@@]1(C)C(=O)C2
- outcome [2]: inactive
- outcome [1]: inactive
- outcome [4]: inactive

Structure (SMILES): CCc1cccc(C)c1N
- outcome [2]: inactive
- outcome [1]: inactive
- outcome (AR (gene 367) [3]): inactive

Structure (SMILES): CCCCCCCCC(CO)CCCCCC (configuration not stated)
- outcome [2]: inactive
- outcome [1]: inactive
- AC50 [4]: 33.9 µM (active)

Structure (SMILES): CCCC=C(C=O)CC
- outcome [2]: inactive
- outcome [4]: inactive

Structure (SMILES): CCCCCCCO
- outcome [1]: inactive

Structure (SMILES): CCCCCCCCCCCCc1ccc(O)cc1
- AC50 [2]: 16.6 µM (active)
- AC50 [1]: 16.6 µM (active)
- AC50 [4]: 20 µM (active)
- outcome [5]: inactive

Structure (SMILES): Cc1c(C(=O)c2c[nH]n(C)c2=O)ccc(S(C)(=O)=O)c1C1=NOCC1
- outcome [2]: inactive
- outcome [1]: inactive
- outcome (AR (gene 367) [3]): inactive

Structure (SMILES): CCCCCCCOC(=O)c1ccc(O)cc1
- outcome [1]: inactive
- AC50 [4]: 24.1 µM (active)

Structure (SMILES): CN(C)Cc1cc(CN(C)C)c(O)c(CN(C)C)c1
- AC50 [2]: 4.16 µM (active)
- outcome (AR (gene 367) [6]): inactive

Structure (SMILES): CC(C)c1ccc(O)c(C(C)C)c1
- outcome [2]: inactive
- AC50 [4]: 79.4 µM (active)

Structure (SMILES): CCCCC(C=O)CC (configuration not stated)
- outcome [2]: inactive
- outcome [4]: inactive

Structure (SMILES): N#Cc1ccc(C2CCCc3cncn32)cc1 (configuration not stated)
- outcome [2]: inactive
- outcome [1]: inactive
- outcome [5]: inactive

Structure (SMILES): c1ccc(Nc2cccc3ccccc23)cc1
- outcome [2]: inactive
- AC50 [1]: 2.4 µM (active)
- AC50 [4]: 81.4 µM (active)

Structure (SMILES): CCCCCCCCCC(C)=O
- outcome [2]: inactive
- outcome [1]: inactive
- outcome [4]: inactive
- outcome (AR (gene 367) [3]): inactive

Structure (SMILES): COc1ccc(-c2coc3cc(O)cc(O)c3c2=O)cc1
- outcome [2]: inactive
- AC50 [1]: 0.86 µM (active)
- outcome [5]: inactive

Structure (SMILES): CCCCCCCCCCCCCCCCCCOS(=O)(=O)O
- outcome [2]: inactive
- AC50 [4]: 75.4 µM (active)

Structure (SMILES): CCCCCCOC(=O)CCCCC(=O)OCCCCCC
- outcome [1]: inactive

Structure (SMILES): CCCCC/C=C\C/C=C\CCCCCCCC(=O)O
- outcome [2]: inactive
- outcome [1]: inactive
- AC50 [4]: 81.4 µM (active)

Structure (SMILES): O=C(O)c1ccc2c(c1)C(=O)OC2=O
- outcome [1]: inactive
- outcome [4]: inactive
- outcome (AR (gene 367) [6]): inactive
- outcome (AR (gene 367) [3]): inactive

Structure (SMILES): CCC1COC(=O)O1 (configuration not stated)
- outcome [1]: inactive
- outcome [4]: inactive

Structure (SMILES): CCCCCCOc1ccc(N)cc1
- outcome [1]: inactive
- AC50 [4]: 86.8 µM (active)

Structure (SMILES): CCN1CCCC1=O
- outcome [4]: inactive

Structure (SMILES): CCC(C)c1ccccc1 (configuration not stated)
- outcome [4]: inactive

Structure (SMILES): COc1ccc(C(=O)/C(Br)=C\C(=O)O)cc1
- AC50 [4]: 29.2 µM (active)

Structure (SMILES): O=S(=O)(O)c1ccc(Nc2nc(Nc3ccc(C=Cc4ccc(Nc5nc(Nc6ccc(S(=O)(=O)O)cc6)nc(N(CCO)CCO)n5)cc4S(=O)(=O)O)c(S(=O)(=O)O)c3)nc(N(CCO)CCO)n2)cc1
- outcome [4]: inactive

Structure (SMILES): COC(=O)c1ccc(C(=O)OC)c(C(=O)OC)c1
- AC50 [4]: 69.6 µM (active)

Structure (SMILES): COc1cc(O)c(C(=O)c2ccccc2)cc1S(=O)(=O)O
- outcome [1]: inactive
- AC50 (AR (gene 367) [6]): 0.0228 µM (active)

Structure (SMILES): CCOC(=O)c1ccc(C)cc1
- outcome [1]: inactive
- outcome [4]: inactive

Structure (SMILES): CCCC/C=C/C=C\C=O
- AC50 [4]: 88.9 µM (active)

Structure (SMILES): CCNc1nc(NC(C)(C)C)nc(OC)n1
- AC50 [4]: 26.2 µM (active)

Structure (SMILES): N=C1C=CC(=C(c2ccc(N)cc2)c2ccc(N)cc2)C=C1
- AC50 [4]: 34.5 µM (active)

Structure (SMILES): Cc1cccc(C(C)(C)C)c1O
- outcome [4]: inactive

Structure (SMILES): CCCCCC[C@@H](O)C/C=C\CCCCCCCC(=O)OCC(O)CO (some centres not stated)
- outcome [1]: inactive
- outcome [4]: inactive
- outcome (AR (gene 367) [6]): inactive
- outcome (AR (gene 367) [3]): inactive

Structure (SMILES): CC(CCC(=O)O)(c1ccc(O)cc1)c1ccc(O)cc1
- AC50 [1]: 1.24 µM (active)
- AC50 [7]: 0.0494 µM (active)
- outcome [5]: inactive

Structure (SMILES): CC(C)[N+](C)(CCOC(=O)C1c2ccccc2Oc2ccccc21)C(C)C
- outcome [4]: inactive

Structure (SMILES): CCCCCC(=O)OCC
- outcome [1]: inactive
- outcome [4]: inactive

Structure (SMILES): C=CC(C)(O)CC/C=C(\C)CC (configuration not stated)
- AC50 [4]: 50 µM (active)

Structure (SMILES): CC(C)(CO)COC(=O)C(C)(C)CO
- outcome [4]: inactive

Structure (SMILES): Cc1ccc(C)c(OCCCC(C)(C)C(=O)O)c1
- outcome [1]: inactive
- outcome (AR (gene 367) [6]): inactive
- outcome (AR (gene 367) [3]): inactive

Structure (SMILES): O=C1CCCCCCCCCCC1
- outcome [4]: inactive

Structure (SMILES): CCOC(=O)C1=NOC(c2ccccc2)(c2ccccc2)C1
- outcome [1]: inactive
- outcome [4]: inactive

Structure (SMILES): Cc1c(Cl)cccc1Cl
- outcome [4]: inactive

Structure (SMILES): CCCCCCO
- outcome [1]: inactive
- outcome [4]: inactive

Structure (SMILES): Oc1ccccc1Cc1ccccc1O
- AC50 [1]: 1.48 µM (active)
- outcome [7]: inactive
- outcome [5]: inactive

Structure (SMILES): C=CC(=O)O[C@H]1C[C@@H]2CC[C@@]1(C)C2(C)C
- outcome [4]: inactive

Structure (SMILES): CC(C)=CCl
- outcome [4]: inactive

Structure (SMILES): CC1(C)C(=O)N(CO)C(=O)N1CO
- outcome [4]: inactive

Structure (SMILES): CC(=O)OCCc1ccccc1
- outcome [4]: inactive

Structure (SMILES): CC(C)CC(=O)OCc1ccccc1
- AC50 [4]: 50 µM (active)

Structure (SMILES): C=CCNCC=C
- AC50 [4]: 50.5 µM (active)

Structure (SMILES): CCOC(=O)[C@H](O)[C@@H](O)C(=O)OCC
- AC50 [4]: 50 µM (active)

Structure (SMILES): CC(C)CCCCCOC(=O)CS
- outcome [4]: inactive

Structure (SMILES): C=CC(=O)OCCCCCCCC(C)C
- outcome [4]: inactive

Structure (SMILES): CC(C)=NNC(N)=S
- AC50 [4]: 82.4 µM (active)

Structure (SMILES): COC(=O)c1ccccc1C
- outcome [1]: inactive
- outcome [4]: inactive

Source: PubChem BioAssay (EPA / NIEHS)
